# Laboratory results published in the supplement of paper PMC12645437, “Orthogonal IMiD-Degron Pairs Induce Selective Protein Degradation in Cells” (ACS Chemical Biology, 2025).
# In all, about 8,300 sequences were measured (“log2 fold change of degron read counts, EGFP-low vs EGFP+ sorted cells (limma voom), compound-induced degradation”: median about -1.1, highest 2% from about 3.2 on). Only a selection was taken, and the highest values are over-represented in it overall.
# T1: CRBN, Q96SW2
# T1 chain: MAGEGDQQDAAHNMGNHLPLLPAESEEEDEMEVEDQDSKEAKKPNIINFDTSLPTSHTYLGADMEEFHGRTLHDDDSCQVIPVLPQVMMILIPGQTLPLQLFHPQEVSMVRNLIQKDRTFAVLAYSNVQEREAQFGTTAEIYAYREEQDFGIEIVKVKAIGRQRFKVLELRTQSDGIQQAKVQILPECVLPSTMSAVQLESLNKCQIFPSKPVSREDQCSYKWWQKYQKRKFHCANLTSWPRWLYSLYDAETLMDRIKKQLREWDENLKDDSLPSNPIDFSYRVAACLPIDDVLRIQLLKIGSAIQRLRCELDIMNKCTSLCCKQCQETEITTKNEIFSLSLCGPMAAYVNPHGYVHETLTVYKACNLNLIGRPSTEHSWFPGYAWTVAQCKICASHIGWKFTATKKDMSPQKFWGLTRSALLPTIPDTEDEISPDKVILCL
# B1: 46F_47N_49N_50I_52G_53A_54C_55F_67L_, Q9UKT9 (peptide)
# chain: FNCNICGACFTQKGNLLRHIKL
# B2: 46F_47T_49S_50V_52G_53H_54A_55F_67L_, Q9UKT9 (peptide)
# chain: FTCSVCGHAFTQKGNLLRHIKL
# B3: 46F_47M_49N_50Q_52G_53A_54I_55F_67L_, Q9UKT9 (peptide)
# chain: FMCNQCGAIFTQKGNLLRHIKL
# B4: 46F_47E_49P_50I_52G_53H_54R_55F_67L_, Q9UKT9 (peptide)
# chain: FECPICGHRFTQKGNLLRHIKL
# B5: 46L_47H_49E_50I_52G_53F_54C_55C_67L_, Q9UKT9 (peptide)
# chain: LHCEICGFCCTQKGNLLRHIKL
# B6: 46F_47Y_49E_50I_52G_53R_54T_55F_67L_, Q9UKT9 (peptide)
# chain: FYCEICGRTFTQKGNLLRHIKL
# B7: 46F_47Y_49N_50Q_52G_53H_54V_55F_67L_, Q9UKT9 (peptide)
# chain: FYCNQCGHVFTQKGNLLRHIKL
# B8: 46F_47H_49P_50V_52G_53A_54F_55F_67L_, Q9UKT9 (peptide)
# chain: FHCPVCGAFFTQKGNLLRHIKL
# B9: 46F_47G_49E_50I_52G_53A_54Y_55F_67L_, Q9UKT9 (peptide)
# chain: FGCEICGAYFTQKGNLLRHIKL
# B10: 46F_47I_49E_50I_52G_53A_54Y_55F_67L_, Q9UKT9 (peptide)
# chain: FICEICGAYFTQKGNLLRHIKL
# B11: 46F_47A_49E_50I_52G_53A_54Y_55F_67L_, Q9UKT9 (peptide)
# chain: FACEICGAYFTQKGNLLRHIKL
# B12: 46F_47Y_49E_50I_52G_53A_54Y_55F_67L_, Q9UKT9 (peptide)
# chain: FYCEICGAYFTQKGNLLRHIKL
# B13: 46F_47R_49E_50I_52G_53A_54Y_55F_67L_, Q9UKT9 (peptide)
# chain: FRCEICGAYFTQKGNLLRHIKL
# B14: 46F_47W_49E_50I_52G_53A_54Y_55F_67L_, Q9UKT9 (peptide)
# chain: FWCEICGAYFTQKGNLLRHIKL
# B15: 46F_47H_49D_50Q_52G_53A_54C_55F_67L_, Q9UKT9 (peptide)
# chain: FHCDQCGACFTQKGNLLRHIKL
# B16: 46F_47I_49P_50I_52G_53A_54I_55F_67L_, Q9UKT9 (peptide)
# chain: FICPICGAIFTQKGNLLRHIKL
# B17: 46F_47I_49P_50I_52G_53R_54H_55F_67L_, Q9UKT9 (peptide)
# chain: FICPICGRHFTQKGNLLRHIKL
# B18: 46F_47Y_49D_50V_52G_53A_54T_55F_67L_, Q9UKT9 (peptide)
# chain: FYCDVCGATFTQKGNLLRHIKL
# B19: 46F_47H_49E_50V_52G_53A_54R_55F_67L_, Q9UKT9 (peptide)
# chain: FHCEVCGARFTQKGNLLRHIKL
# B20: 46F_47S_49E_50V_52G_53A_54R_55F_67L_, Q9UKT9 (peptide)
# chain: FSCEVCGARFTQKGNLLRHIKL
# B21: 46F_47T_49E_50V_52G_53A_54R_55F_67L_, Q9UKT9 (peptide)
# chain: FTCEVCGARFTQKGNLLRHIKL
# B22: 46F_47T_49E_50V_52G_53A_54L_55F_67L_, Q9UKT9 (peptide)
# chain: FTCEVCGALFTQKGNLLRHIKL
# B23: 46F_47R_49E_50V_52G_53A_54R_55F_67L_, Q9UKT9 (peptide)
# chain: FRCEVCGARFTQKGNLLRHIKL
# B24: 46F_47T_49N_50I_52G_53A_54G_55F_67L_, Q9UKT9 (peptide)
# chain: FTCNICGAGFTQKGNLLRHIKL
# B25: 46F_47S_49E_50I_52G_53A_54E_55F_67L_, Q9UKT9 (peptide)
# chain: FSCEICGAEFTQKGNLLRHIKL
# B26: 46F_47K_49P_50I_52G_53A_54A_55F_67L_, Q9UKT9 (peptide)
# chain: FKCPICGAAFTQKGNLLRHIKL
# B27: 46F_47V_49P_50I_52G_53A_54A_55F_67L_, Q9UKT9 (peptide)
# chain: FVCPICGAAFTQKGNLLRHIKL
# B28: 46F_47H_49P_50I_52G_53A_54A_55F_67L_, Q9UKT9 (peptide)
# chain: FHCPICGAAFTQKGNLLRHIKL
# B29: 46F_47G_49P_50I_52G_53A_54A_55F_67L_, Q9UKT9 (peptide)
# chain: FGCPICGAAFTQKGNLLRHIKL
# B30: 46F_47N_49P_50I_52G_53A_54A_55F_67L_, Q9UKT9 (peptide)
# chain: FNCPICGAAFTQKGNLLRHIKL
# B31: 46F_47I_49P_50I_52G_53A_54A_55F_67L_, Q9UKT9 (peptide)
# chain: FICPICGAAFTQKGNLLRHIKL
# B32: 46F_47Y_49P_50I_52G_53A_54A_55F_67L_, Q9UKT9 (peptide)
# chain: FYCPICGAAFTQKGNLLRHIKL
# B33: 46F_47F_49P_50I_52G_53A_54A_55F_67L_, Q9UKT9 (peptide)
# chain: FFCPICGAAFTQKGNLLRHIKL
# B34: 46F_47S_49P_50I_52G_53A_54A_55F_67L_, Q9UKT9 (peptide)
# chain: FSCPICGAAFTQKGNLLRHIKL
# B35: 46F_47Q_49P_50I_52G_53A_54A_55F_67L_, Q9UKT9 (peptide)
# chain: FQCPICGAAFTQKGNLLRHIKL
# B36: 46F_47R_49P_50I_52G_53A_54A_55F_67L_, Q9UKT9 (peptide)
# chain: FRCPICGAAFTQKGNLLRHIKL
# B37: 46F_47W_49P_50I_52G_53A_54A_55F_67L_, Q9UKT9 (peptide)
# chain: FWCPICGAAFTQKGNLLRHIKL
# Biological target: T1, CRBN, Q96SW2
# Assay: log2 fold change of degron read counts, EGFP-low vs EGFP+ sorted cells (limma voom), compound-induced degradation; higher = more compound-induced degradation of the degron-EGFP fusion; degrons are variants of IKZF1/3 zinc finger 2; compound dose not given here
# Details: Jurkat, 18 h
# [1] = compound: compound 19 (5-tert-butyl-thalidomide)
# [2] = compound: compound 22 (5-morpholino-thalidomide)
# [3] = compound: compound 33 (diphenyl IMiD analogue)
# 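Further: pooled lentiviral library of zinc finger degron-EGFP fusions in mCherry-positive Jurkat cells, FACS-sorted after compound exposure, with degron abundance counted by next-generation sequencing.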
Sequence,log2 fold change of degron read counts [1],log2 fold change of degron read counts [2],log2 fold change of degron read counts [3],log2 fold change of degron read counts (compound: thalidomide)
B1,0.853,-0.00319,0.551,-0.352
B2,-2.6,-3.26,-2.56,-2.32
B3,-1.99,-2.22,-1.03,-1.47
B4,-2.87,-2.87,-1.63,-0.824
B5,1.84,1.64,1.25,0.874
B6,0.432,1.09,0.33,-1.02
B7,-2.11,-2.08,-2.48,-1.76
B8,0.94,0.598,1.1,-0.224
B9,1.74,0.231,2.58,0.883
B10,-0.272,1.41,2.34,2.12
B11,3.17,1.39,0.71,0.202
B12,3.25,2.89,2.12,0.307
B13,-0.965,-0.721,0.747,1.98
B14,3.24,2.92,1.88,0.14
B15,-1.69,-1.96,-2.17,-2.89
B16,-1.09,0.608,1.82,1.64
B17,-1.55,-0.572,-0.548,0.569
B18,2.06,2.82,0.691,-1.49
B19,2.39,2.38,0.473,0.568

Sequence,log2 fold change of degron read counts [1],log2 fold change of degron read counts [2],log2 fold change of degron read counts [3],log2 fold change of degron read counts (compound: thalidomide)
B20,3.53,2.6,0.369,2.08
B21,1.77,3.04,1.75,3.26
B22,-0.893,-0.862,0.362,0.612
B23,-1.49,-2.37,-0.456,0.516
B24,0.378,0.88,1.61,1.21
B25,1.69,0.708,0.218,0.0707
B26,2.04,-0.319,-1.26,1.01
B27,1.31,2.85,2.04,3.03
B28,3.05,2.78,2.28,1.19
B29,3.57,2.61,2.88,1.63
B30,2.96,1.85,0.954,1.13
B31,0.268,3.15,2.21,2.78
B32,2.86,3.24,2.38,0.578
B33,3.15,3,2.18,1.33
B34,3.12,2.69,2.7,2.11
B35,2.65,3.13,2.56,3.53
B36,2.26,2.26,2.48,2.19
B37,3.12,3.3,2.33,1.2
